Test results as given in PubChem BioAssay AID2283149 (EPA ToxCast).
Records with an inconclusive call do not appear. The source made the active and inactive calls. How the source made its calls: active means hit-call score of the fitted dose curve at least 0.9, where 1 is the maximum; inconclusive means response in the unintended direction; inactive means score below 0.9.

Biological target: human Casein Kinase 1-alpha (CK1a), CSNK1A1 (gene 1452) (UniProt P48729)
Experiment: NVS_ENZ_hCK1a: NovaScreen (NVS) Enzymatic Assay for human Casein Kinase 1-alpha (CK1a)
Procedure: NVS_ENZ_hCK1a is a biochemical, single-readout assay that uses extracted gene-proteins in a cell-free assay. Measurements were taken 1 hour after chemical dosing in a 384-well plate.NVS_ENZ_hCK1a is one of one assay component(s) measured or calculated from the NVS_ENZ_hCK1a assay. It is designed to make measurements of enzyme activity, a form of enzyme reporter, as detected with fluorescence intensity signals by Fluorescence and electrophoretic mobility shift technology.Data from the assay component NVS_ENZ_hCK1a was analyzed into 1 assay endpoint. This assay endpoint, NVS_ENZ_hCK1a, was analyzed in the positive analysis fitting direction relative to DMSO as the negative control and baseline of activity. Using a type of enzyme reporter, loss-of-signal activity can be used to understand changes in the enzymatic activity as they relate to the gene CSNK1A1. Furthermore, this assay endpoint can be referred to as a primary readout, because this assay has produced multiple assay endpoints where this one serves a enzymatic activity function. To generalize the intended target to other relatable targets, this assay endpoint is annotated to the kinase intended target family, where the subfamily is serine/threonine kinase.
Binding assays used specific radioligands (tritiated, iodinated) with non-radioactive competitive displacement ligands in agonist or antagonist protocols (as indicated) and various reference compounds and inhibitors to titrate specific binding to receptors and transporters. Most enzyme assays (CYPs, kinases, phosphatases, proteases, HDACs) used recombinant protein and specific substrates (fluorescence mostly, some colorimetric and radioactive) and inhibitors, followed by a biochemical separation of substrate and product. All assays for the biochemical HTS were initially run in duplicate at a single concentration (10 uM for CYP450 assays and 25 uM for all others). Assay-chemical combinations meeting a pre-defined threshold (e.g., 30% inhibition and other criteria defined below) were then run in singleton concentration-response format with maximum concentration of 20 uM for CYPs and 50 uM for all others. Each assay was run with positive and negative controls, and concurrent controls on every plate. The follow-up (secondary) screen tested active chemical-pairs in concentration series, as well as a few additional assays not tested in the primary screen, some selected negative inactives, and several cases re-run in the concentration series for confirmatory purposes.

human Casein Kinase 1-alpha (CK1a), CSNK1A1 (gene 1452), sequence (P48729 whole entry, looked up): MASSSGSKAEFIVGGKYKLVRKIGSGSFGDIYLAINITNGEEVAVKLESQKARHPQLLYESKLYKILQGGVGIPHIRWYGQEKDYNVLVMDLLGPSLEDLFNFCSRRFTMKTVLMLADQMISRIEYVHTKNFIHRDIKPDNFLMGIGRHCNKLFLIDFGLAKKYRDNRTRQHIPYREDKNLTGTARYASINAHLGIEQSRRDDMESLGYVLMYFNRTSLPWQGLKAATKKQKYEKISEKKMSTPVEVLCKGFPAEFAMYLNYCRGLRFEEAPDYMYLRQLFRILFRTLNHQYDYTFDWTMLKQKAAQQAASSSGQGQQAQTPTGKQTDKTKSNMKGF

Compound | AC50 | outcome
O=C(O)C1(C(=O)Nc2ccc(Cl)cc2Cl)CC1 | 8.67 µM (active) | 
O=S(=O)(O)C(F)(F)C(F)(F)C(F)(F)C(F)(F)C(F)(F)C(F)(F)C(F)(F)C(F)(F)F | 21.1 µM (active) | 
Nc1nc(N)nc(NC2CC2)n1 |  | inactive
CN(C)[C@@H]1C(=O)C(C(N)=O)=C(O)[C@@]2(O)C(=O)C3=C(O)c4c(O)cccc4[C@@](C)(O)[C@H]3[C@H](O)[C@@H]12 | 36.4 µM (active) | 
N#CSCSC#N |  | inactive
O=C(Nc1ccc([N+](=O)[O-])cc1Cl)c1cc(Cl)ccc1O |  | inactive
CO/C=C(/C(=O)OC)c1ccccc1Oc1cc(Oc2ccccc2C#N)ncn1 |  | inactive
S=C([S-])NCCNC(=S)[S-].[Mn+2] | 19.4 µM (active) | 
S=C(S)NCCNC(=S)S.[Mn+2].[S-]C([S-])=NCCN=C([S-])[S-].[Zn+2] | 9.19 µM (active) | 
